Laboratory results: PubChem BioAssay AID651813 (National Center for Advancing Translational Sciences (NCATS), 2012)
Out of some 2,100 compounds screened, about 1,100 (52%) were called active. Inconclusive results (about 27%) are left out. The set was probably picked from earlier hits. The list shows a part of the results. Unmarked numbers belong to inactive results. The call rests on the fitted dose curve; in most records, active means well fitted inhibition curve with a large enough effect; inconclusive means small, poorly fitted or top-dose-only effect; inactive means no such curve, though single readings can be large or run the other way.

Target: DNA dC->dU-editing enzyme APOBEC-3G (Homo sapiens) (UniProt Q9HC16)
Assay: qHTS for inhibitors of Vif-A3G interactions: Cherry picks counterscreen;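 further: hits raise yellow fluorescence by blocking Vif-driven A3G-eYFP degradation; nearly all actives have a fitted effect of over 70% in size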;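 on max response: max response given as percent of control signal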
Conditions: HeLa A3G-eYFP + Vif (tagged APOBEC3G with the HIV-1 protein that degrades it), eYFP fluorescence, 24 h
In short: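 HeLa cells stably expressing A3G-eYFP and Vif were treated for 24 h at 37 deg C with compounds at several concentrations; yellow fluorescence (Ex 488 nm, Em 500-530 nm) read by Acumen Explorer, MG132 as positive control.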
Potency means the concentration at half of the fitted maximal effect.

Sequence of DNA dC->dU-editing enzyme APOBEC-3G (Homo sapiens) (Q9HC16 whole entry, looked up): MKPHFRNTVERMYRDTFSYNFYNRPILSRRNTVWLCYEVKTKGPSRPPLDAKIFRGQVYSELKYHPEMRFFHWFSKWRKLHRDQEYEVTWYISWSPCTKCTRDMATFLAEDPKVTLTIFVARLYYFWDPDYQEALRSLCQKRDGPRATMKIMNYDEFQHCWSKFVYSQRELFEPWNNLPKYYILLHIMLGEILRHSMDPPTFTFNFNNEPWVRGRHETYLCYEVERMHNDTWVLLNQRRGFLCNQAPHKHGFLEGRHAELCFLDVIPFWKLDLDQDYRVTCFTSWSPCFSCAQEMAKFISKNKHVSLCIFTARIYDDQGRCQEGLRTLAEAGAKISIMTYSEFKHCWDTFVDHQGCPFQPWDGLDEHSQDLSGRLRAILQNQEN

| SMILES | max response [%] | Potency |
| --- | --- | --- |
| COc1ccc2cc(-c3nc(Cl)c4c5c(sc4n3)CC(C)CC5)c(=O)oc2c1 (stereo unspecified) | – | 20.6 µM (active) |
| C[n+]1ccc(/C=C/c2c[nH]c3ccccc23)cc1 | – | 8.2 µM (active) |
| O=C(/C=C/c1ccncc1)c1cc(Cl)ccc1O | -22.8 | – |
| C=CCn1cc(/C=C/c2cc[n+](C)cc2)c2ccccc21 | – | 0.886 µM (active) |
| O=C(Nc1cc(Cl)cc2c1-c1ccc(Cl)cc1C2O)C(Cl)Cl (stereo unspecified) | -14.6 | – |
| CN(C)c1ccc(C=C2SC(=S)N(Cc3ccco3)C2=O)cc1 | – | 3.53 µM (active) |
| Cc1ccc(S(=O)(=O)Nc2nc3ccccc3nc2Nc2cccc(S(=O)(=O)N3CCCC3)c2)cc1 | – | 23.1 µM (active) |
| O=C1OC(/C(=C\Nc2cc(Cl)ccc2O)[N+](=O)[O-])c2ccccc21 (stereo unspecified) | 4.09 | – |
| N#Cc1cccc(NC(=O)CSc2ccc3c4c(cccc24)C(=O)c2ccccc2-3)c1 | – | 4.61 µM (active) |
| COc1cc(/C=C2\SC(=Nc3cccnc3)NC2=O)cc(OC)c1OC | -29.3 | – |
| Clc1ccc2c(c1)C(C1=NCCN1)c1ccccc1CS2 (stereo unspecified) | – | 3.14 µM (active) |
| O=C(C[n+]1cccc2cc(Cl)ccc21)c1ccc(I)cc1 | – | 18.4 µM (active) |
| CC1C/C(=C/c2cccs2)C(=O)/C(=C/c2cccs2)C1 (stereo unspecified) | 14.5 | – |
| COc1cc(/C=C2/SC(=Nc3ccc(O)cc3)NC2=O)ccc1O | – | 14.6 µM (active) |
| N#Cc1cc2ccccc2nc1SCc1ccccn1 | – | 23.1 µM (active) |
| COc1ccc(-n2nnnc2-c2cccc(OC)c2)cc1 | – | 1.98 µM (active) |
| Cc1ccc(/C=N/NC(=O)c2ccc3ccccc3c2)s1 | – | 1.58 µM (active) |
| c1ccc(Nc2nc(-c3ccccn3)cs2)cc1 | 16.2 | – |
| C[C@H](O)[C@@H]1CN2CCc3c([nH]c4ccccc34)[C@@H]2C[C@@H]1N(C)C(=O)c1ccco1 | – | 12.5 µM (active) |

| SMILES | max response [%] | Potency |
| --- | --- | --- |
| CN(C)c1ccc(C2C=C(c3ccccc3)Nc3nnnn32)cc1 (stereo unspecified) | – | 23.1 µM (active) |
| O=[N+]([O-])c1ccc(-c2ccc(/C=N/Nc3nc(NCc4ccccc4)nc(N4CCOCC4)n3)o2)cc1 | – | 10.3 µM (active) |
| COCCCN(C(C)=O)c1nc(-c2ccc(OC)cc2)cs1 | – | 14 µM (active) |
| CC(C)(C)NC(=S)N/N=C\c1ccc(-c2ccc([N+](=O)[O-])cc2)o1 | – | 10.3 µM (active) |
| Cc1ccc(NC(=O)c2ccc(NCC3CCCO3)c([N+](=O)[O-])c2)cc1Cl (stereo unspecified) | – | 20.6 µM (active) |
| COc1ccc(NC(=O)c2ccc3c(c2)c(C)c(C)n3Cc2ccc(F)cc2)cc1 | – | 5.17 µM (active) |
| COc1ccc(S(=O)(=O)Nc2cccc3ccccc23)cc1 | – | 5.17 µM (active) |
| CC(C)NC(=S)N/N=C/c1sc(N2CCCCC2)nc1-c1cccs1 | – | 20.6 µM (active) |
| CCCCN1C(=O)/C(=C/C=C2/CC(C)(C)CN2C)SC1=S | 54.7 | – |
| CCc1ccc(CNC(=O)Cc2ccc(NC(=O)C3=C(C)OCCS3)cc2)cc1 | – | 0.886 µM (active) |
| CCCn1c(C2CCCN2c2nc(-c3cccc(Br)c3)cs2)nc2ccccc21 (stereo unspecified) | -7.22 | – |
| CSc1nc2ccccc2cc1/C=C(\C#N)c1ccccc1 | – | 6.27 µM (active) |
| O=[N+]([O-])c1ccc(N/N=C/c2c[nH]c3ccccc23)cc1 | – | 16.4 µM (active) |
| CC(C)CN(CC(C)C)c1ccc(/C=C/c2ccnc3ccccc23)cc1 | – | 16.4 µM (active) |
| CN1C(=S)N(c2cccnc2)C(=O)/C1=C\c1ccc(N(C)C)cc1 | – | 11.2 µM (active) |
| COc1ccc2nc(N3C(=O)/C(=C/c4ccccc4)NC3=S)sc2c1 | – | 11.6 µM (active) |
| Cc1c(C(=O)C(=O)N2CC=C(c3ccccc3)CC2)c2ccccc2n1C | – | 7.04 µM (active) |
| COc1cnc(-c2ccccn2)nc1Oc1ccc(F)cc1F | -4.73 | – |
| CN(C)c1ccc(/C=C/c2ccnc3ccccc23)cc1 | – | 20.6 µM (active) |

| SMILES | max response [%] | Potency |
| --- | --- | --- |
| COC(=O)Nc1ccc(S(=O)(=O)N2CCCc3ccccc32)cc1 | – | 3.53 µM (active) |
| Cc1sc(NC(=O)c2sc3nc4c(C)cccc4cc3c2N)c(C#N)c1C | – | 17.7 µM (active) |
| N#C/C(=C\c1ccc(C(=O)O)cc1)c1nc2sc3c(c2c(=O)[nH]1)CCCC3 | -29.5 | – |
| COc1ccc(-c2cc(NC(C)=O)c3ncc(-c4cc(OC)c(OC)c(OC)c4)n3c2)cn1 | – | 5.59 µM (active) |
| Clc1ccccc1C1CC(c2ccccc2)=Nc2ccccc2N1 (stereo unspecified) | -7.91 | – |
| Cc1ccc(NC(=O)/C(C#N)=C\c2ccc(-c3ccc(Cl)cc3)o2)c(C)c1 | – | 5.8 µM (active) |
| COc1ccc2nc(SCC(C)=O)c(C#N)cc2c1 | – | 3.66 µM (active) |
| C=CCOc1ccc2nc(NC(=O)OC)[nH]c2c1 | – | 2.23 µM (active) |
| CCOc1ccc(C2CC(c3c(O)c4ccccc4oc3=O)=NN2c2ccccc2)cc1OC (stereo unspecified) | – | 5.17 µM (active) |
| CCCN1CCc2c(sc(NC(=S)NC(=O)c3ccccc3)c2C#N)C1 | – | 14.6 µM (active) |
| C/C(=N\NC(=S)NCc1ccccc1)c1cccs1 | -28.6 | – |
| COc1ccc(S(=O)(=O)N2N=C(C)Oc3ccccc3C2=O)cc1 | – | 7.9 µM (active) |
| CCOc1ccc(-c2cc(C(=O)NCCc3ccc(OC)c(OC)c3)c3c(-c4ccc(F)cc4)[nH]nc3n2)cc1 | -21 | – |
| CCC(=O)NC(c1ccc(OC)cc1)c1c(O)ccc2ccccc12 (stereo unspecified) | – | 9.94 µM (active) |
| CNc1cncc(-c2cc(C)c(O)c(C)c2)n1 | – | 4.98 µM (active) |
| CC(C)n1c(O)c(N=Nc2ccc(Cl)nn2)c2ccccc21 | – | 18.4 µM (active) |
| COc1cccc(C2=CC(c3cccs3)n3nnnc3N2)c1 (stereo unspecified) | – | 2.8 µM (active) |
| CCC(C)Sc1ccc(-c2nc3cc(C)ccn3c2NC2CCCCC2)cc1 (stereo unspecified) | 26.9 | – |
